The entries come from a sample that favours hits as a whole.
TbPYK inhibitor: inhibitors of Trypanosoma brucei pyruvate kinase | 0.12% of 410,000 active | Potency, µM (highest dose often 76.8 µM), inactives show at the highest dose activity, negative = inhibition, usual class: inhibitors | TbPYK enzyme, Kinase-Glo Plus ATP luminescence, 45 min; also: potency is read from the fitted curve at half-maximal effect; % is scaled to controls: 0 for no effect and ±100 for the full control effect; nearly all actives have a fitted effect of over 50% in size
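Enzyme and substrate buffer are dispensed first and compound is pin-transferred. ADP at 130 uM final then starts the reaction, which runs 45 min at room temperature. Detection reagent is added for 10 min before luminescence is imaged.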
Shiga toxin inh: Shiga toxin inhibition | 9.2% of 290,000 active | inhibition, % at 38.7 µM | Vero cells, Shiga toxin protein synthesis inhibition reporter; in the data active = inhibition mostly above about 28%, no sharp cut-off; inactive = mostly below about 43%; also: 0% is about no effect
CHX counter: affects cycloheximide protein synthesis inhibition readout, counter-screen. 12% of 300,000 active. AID 2314. max response, %. cell reporter, cycloheximide protein synthesis inhibition counterscreen; in the data active = max response mostly above about 13%, no sharp cut-off; inactive = mostly below about 14%; also: read at 38.3 µM for the half of the compounds with a filed dose; 0% is about no effect
Sm TGR inh: inhibitors of Schistosoma mansoni thioredoxin glutathione reductase; purified TGR, DTNB reduction, TNB absorbance 405 nm; Potency, µM (series often up to 114 µM), inactives show at the highest dose activity change, negative = inhibition, usual class: inhibitors; 3% of 360,000 active; AID 485364; also: potency is read from the fitted curve at half-maximal effect; % is scaled to controls: 0 for no effect and ±100 for the full control effect; nearly all actives have a fitted effect of over 60% in size
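Kinetic colorimetric format: TGR-catalysed, NADPH-driven DTNB reduction monitored via TNB absorbance. Enzyme dispensed at 20 nM; compound exposure 15 min at room temperature before reaction start.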
Giardia FBPA inh: inhibitors of Giardia lamblia fructose-1,6-bisphosphate aldolase. 0.71% of 290,000 active. AID 2451. Potency, µM (titrated, usually from 59.6 µM), without a hit: at the top dose activity, negative = inhibition, most hits filed as inhibitors. purified Giardia FBPA. A8B2U2; also: potency is read from the fitted curve at half-maximal effect; % is scaled to controls: 0 for no effect and ±100 for the full control effect; nearly all actives have a fitted effect of over 55% in size
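40 nM FBPA preincubated 10 min at RT with compound (up to 57.5 uM final), then substrate plus GAPDH/TPI/NAD/arsenate coupling and diaphorase/resazurin added. Fluorescence read after 20 min at RT, 525/598 nm.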
LmPK inhibitor: LmPK (Leishmania mexicana) enzyme inhibition; purified LmPK, Kinase-Glo ATP luminescence, 1 h; Q27686; 0.37% of 290,000 active; AID 1721; Potency, µM (top dose mostly 57.5 µM), inactives show at the top dose activity change, negative = inhibition, hits mostly inhibitors; also: potency is read from the fitted curve at half-maximal effect; % is scaled to controls: 0 for no effect and ±100 for the full control effect
Target sequence (Q27686 whole entry, looked up): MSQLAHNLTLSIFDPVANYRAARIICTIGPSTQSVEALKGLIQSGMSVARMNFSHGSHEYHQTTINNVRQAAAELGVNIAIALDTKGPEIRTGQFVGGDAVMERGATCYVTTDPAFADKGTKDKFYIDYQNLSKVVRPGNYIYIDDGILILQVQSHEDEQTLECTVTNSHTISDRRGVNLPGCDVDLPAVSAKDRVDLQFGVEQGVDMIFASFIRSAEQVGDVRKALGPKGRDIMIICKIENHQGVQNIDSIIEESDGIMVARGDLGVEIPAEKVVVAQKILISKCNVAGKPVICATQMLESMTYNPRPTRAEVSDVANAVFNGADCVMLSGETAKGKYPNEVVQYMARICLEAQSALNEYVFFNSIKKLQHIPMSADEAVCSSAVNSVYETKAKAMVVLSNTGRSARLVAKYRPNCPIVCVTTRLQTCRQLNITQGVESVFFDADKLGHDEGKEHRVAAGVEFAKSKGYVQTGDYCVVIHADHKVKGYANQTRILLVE
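0.1 nM LmPK, 0.5 mM PEP, 0.1 mM ADP; 50 mM imidazole pH 7.2, 7 mM MgCl2, 50 mM KCl; 1 h RT. Kinase-Glo luminescence readout, normalized to no-enzyme (full inhibition) and uninhibited wells.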
* marks the source's active call; other numbers are inactive results; [ ] = dose if it differs, or a comment. Unless noted, calls follow the shape of the dose curve; as a rule, active = well fitted curve in the direction sought with a large enough effect; inconclusive = small, poorly fitted or top-dose-only effect, or another doubt; inactive = no such curve, though single readings can be large; an effect the other way counts as inactive or inconclusive.

`Cc1ccc(-n2nnnc2CCl)cc1` gave TbPYK inhibitor -5.1%, Shiga toxin inh -10.0, CHX counter -2.0, Sm TGR inh 5.62µM*, Giardia FBPA inh -15.4% and LmPK inhibitor -2.3%.
O=C1C=C(NCc2ccccc2)CCC1 was read as TbPYK inhibitor 8.5%, Shiga toxin inh 5.7, CHX counter -0.7, Sm TGR inh -3.2%, Giardia FBPA inh 3.0% and LmPK inhibitor -1.9%.
Screening CCn1nc(C)c2c(-c3ccccc3)cc(=O)n(C(C)C(=O)Nc3cccc(F)c3)c21 (configuration not stated) returned TbPYK inhibitor -1.3% and Sm TGR inh 5.1%.
Screening COc1ccc(OC)c(NC(=O)CN2C(=O)COc3ccc(S(=O)(=O)NC4CCCC4)cc32)c1 returned TbPYK inhibitor -2.0% and Sm TGR inh 9.7%.
For CCOc1ccc(N2C(=O)CC(N3CCN(C(=O)CN4CCCC4)CC3)C2=O)cc1 (configuration not stated) the results were TbPYK inhibitor -11.6%, Shiga toxin inh -6.3, CHX counter -1.8, Sm TGR inh 35.5µM*, Giardia FBPA inh 4.9% and LmPK inhibitor -0.9%.
Screening CCOC(=O)c1sc(NC(=O)c2ccc(S(=O)(=O)N(C)C)cc2)nc1C returned TbPYK inhibitor 2.8%, Shiga toxin inh 26.9, CHX counter -3.2, Sm TGR inh 1.9%, Giardia FBPA inh -3.7% and LmPK inhibitor 4.4%.
For CCOC(=O)c1cnn(-c2cccc(F)c2)c1C1CCNCC1 the results were TbPYK inhibitor 5.6% and Sm TGR inh 44.7µM*.
O=C(Nc1sc2c(c1C(=O)O)CCCCC2)c1cccs1 was read as TbPYK inhibitor -2.3%, Shiga toxin inh 128.6*, CHX counter 66.0*, Sm TGR inh -1.8%, Giardia FBPA inh -15.4% and LmPK inhibitor -8.8%.
CO/N=C1\CN(c2nc3c(cc2F)c(=O)c(C(=O)O)cn3C2CC2)CC1CN (configuration not stated) was read as TbPYK inhibitor 2.7% and Giardia FBPA inh -0.8%.
Screening CC(OC(=O)/C=C/c1ccco1)C(=O)Nc1cccc([N+](=O)[O-])c1 (configuration not stated) returned TbPYK inhibitor -3.1%, Shiga toxin inh 26.9, CHX counter 1.0, Sm TGR inh inconclusive, Giardia FBPA inh -2.2% and LmPK inhibitor -5.8%.
Screening Nc1cccc(NC(=O)c2cccs2)c1 returned TbPYK inhibitor -0.7%, Shiga toxin inh 20.3, CHX counter 14.6*, Sm TGR inh -27.1%, Giardia FBPA inh -16.6% and LmPK inhibitor -7.8%.
`COC(=O)Cn1c(=NC(=O)c2nc3ccccc3s2)sc2cc(S(C)(=O)=O)ccc21` gave Shiga toxin inh 14.7, CHX counter 16.6*, Sm TGR inh 1.0%, Giardia FBPA inh 0.9% and LmPK inhibitor -0.8%.
`COc1cccc(Cn2c(=O)n(-c3ccc(C)c(F)c3)c(=O)c3sc4ccccc4c32)c1` gave TbPYK inhibitor 0.6% and Sm TGR inh 1.5%.
Cn1c(NC(=O)c2cc(-c3ccc4c(c3)OCO4)nc3ccccc23)cc(=O)n(C)c1=O was read as TbPYK inhibitor -4.8%, Shiga toxin inh 31.3, CHX counter 43.2*, Sm TGR inh -4.0%, Giardia FBPA inh -4.7% and LmPK inhibitor -10.9%.
Cc1nn2cc(-c3ncc(C(F)(F)F)cc3Cl)cnc2c1Br was read as TbPYK inhibitor -6.7%, Shiga toxin inh 57.4*, CHX counter 20.1, Sm TGR inh 0.2%, Giardia FBPA inh -1.2% and LmPK inhibitor -2.5%.
Screening N#Cc1ccccc1NC(=O)C(=O)NCC(c1ccc2c(c1)OCO2)N1CCOCC1 (configuration not stated) returned TbPYK inhibitor 8.5% and Sm TGR inh 6.3%.
Screening CCC(=O)N1CCc2cc(Br)cc(S(=O)(=O)CCC(=O)Nc3ccc(Cl)cc3)c21 returned TbPYK inhibitor -2.2% and Sm TGR inh -0.8%.

Screens from PubChem.
